Test results reported in PubChem BioAssay (NCATS).
Records with an inconclusive call do not appear. The source made the active and inactive calls. Unless noted, calls come from the whole dose curve; as a rule, active = well fitted curve in the direction sought with a large enough effect; inconclusive = small, poorly fitted or top-dose-only effect, or another doubt; inactive = no such curve, though single readings can be large; an effect the other way counts as inactive or inconclusive.

Experiments:
Hek293T = assay: Primary qHTS to identify gynecologic anti-cancer compounds using libraries of approved drugs and bioactive compounds (AID 1345084); settings: Gynecologic cancer cell panel viability, ATPlite luminescence, 48 h, control line for the selectivity index; series mostly up to 57.5 µM; note: % is set by controls: 0 for no effect and ±100 for the full control effect; nearly all actives have a fitted effect of over 55% in size
Outline: (§1)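 Cells, 1,000 per well, plated 16 h, then exposed 48 h at 37 C to compounds. Viability by ATPlite luminescence after 15 min at room temperature.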

JEG-3 = assay: as above; settings: Gynecologic cancer cell panel viability, ATPlite luminescence, 48 h; series mostly up to 57.5 µM
Outline: as §1

OV90 = assay: as above; settings: Gynecologic cancer cell panel viability, ATPlite luminescence, 48 h; series mostly up to 57.5 µM
Outline: as §1

PA-1 = assay: as above; settings: Gynecologic cancer cell panel viability, ATPlite luminescence, 48 h; series mostly up to 57.5 µM
Outline: as §1

SKOV3 = assay: as above; settings: Gynecologic cancer cell panel viability, ATPlite luminescence, 48 h; series mostly up to 57.5 µM
Outline: as §1

Tov-21-G = assay: as above; settings: Gynecologic cancer cell panel viability, ATPlite luminescence, 48 h; series mostly up to 57.5 µM
Outline: as §1

Tov112D = assay: as above; settings: Gynecologic cancer cell panel viability, ATPlite luminescence, 48 h; series mostly up to 57.5 µM
Outline: as §1

[1] = Drug repurposing screens with cells derived from glioblastoma tumor samples (AID 1345199); settings: GBM patient neurospheres viability, ATP luminescence, 48 h; note: nearly all actives have a fitted effect of over 40% in size; note: potency is the fitted concentration of half-maximal effect; for activity, negative = cell killing: % is set by controls: 0 for no effect and ±100 for the full control effect
Outline: (§2)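 Primary testing used CD133+ neurospheres from four GBM patients, seven concentrations, 48 h exposure and ATP-based viability; confirmation added three slower-growing patient lines.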

astro = assay: as above; settings: viability, ATP luminescence, 48 h; series mostly up to 45.9 µM
Outline: as §2

[2] = qHTS assay to identify inhibitors of the type 1 interferon - major histocompatibility complex class I in skeletal muscle: Counter screen cell viability and HiBit confirmation (AID 1347412); settings: iHSKM muscle cells + IFN-b, HiBiT or CellTiter-Glo, 24 h; Viability, at 45.9 µM (top of the series); note: % is set by controls: 0 for no effect and ±100 for the full control effect; nearly all actives have a fitted effect of over 60% in size
Outline: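 After 24 h with human IFN-beta (4 ng/ml) and compound titrations (top 46 uM final, 1:3, 12 points), HLA-B HiBit myoblasts were lysed for either Nano-Glo HiBiT luminescence or CellTiter Glo viability on paired plates.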

[3] = target: Nuclear receptor subfamily 1 group I member 2 (Rattus norvegicus) (UniProt Q9R1A7); assay: qHTS assay for small molecule activators of the rat pregnane X receptor (rPXR) signaling pathway (AID 651751; call rule not given here; note: 0% is about no effect); settings: rPXR reporter cells, luciferase (One-Glo), 24 h
Chain of Nuclear receptor subfamily 1 group I member 2 (Rattus norvegicus) (Q9R1A7 whole entry, looked up): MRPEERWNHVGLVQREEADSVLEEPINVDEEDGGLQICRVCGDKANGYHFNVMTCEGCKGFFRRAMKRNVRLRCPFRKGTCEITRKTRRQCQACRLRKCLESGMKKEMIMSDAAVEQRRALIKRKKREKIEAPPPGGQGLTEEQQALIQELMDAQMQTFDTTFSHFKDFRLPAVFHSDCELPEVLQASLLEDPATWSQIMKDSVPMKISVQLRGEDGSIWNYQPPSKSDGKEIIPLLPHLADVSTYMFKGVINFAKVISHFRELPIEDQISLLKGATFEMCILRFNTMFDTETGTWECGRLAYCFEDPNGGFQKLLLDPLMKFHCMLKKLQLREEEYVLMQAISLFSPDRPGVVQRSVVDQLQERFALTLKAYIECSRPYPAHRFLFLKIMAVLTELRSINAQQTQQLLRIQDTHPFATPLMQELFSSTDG

[4] = qHTS assay for small molecule activators of the human pregnane X receptor (PXR) signaling pathway (AID 720659; call rule not given here; note: 0% is about no effect)
[5] = at 45.9 µM (top of the series), tumour line B
[6] = at 45.9 µM (top of the series), tumour line D
[7] = at 46.1 µM (top of the series), tumour line C
[8] = at 46 µM (top of the series), tumour line A

CC(C)=CCC[C@@](C)(O)[C@H]1CC=C(C)CC1
inactive: outcome (Hek293T) | outcome (JEG-3) | Potency (OV90) | outcome (PA-1) | outcome (SKOV3) | outcome (Tov-21-G) | outcome (Tov112D) | activity, negative = cell killing [1, 5] -3.12% | activity, negative = cell killing [1, 6] 18.2% | activity, negative = cell killing [1, 7] -10.5% | outcome (astro)

CCCCOC(=O)c1ccc(N)cc1
active: Potency ([1]; tumour line A) 11.2 µM | Potency ([1]; tumour line B) 12.6 µM | Potency ([1]; tumour line C) 16.4 µM
inactive: outcome (Hek293T) | outcome (JEG-3) | Potency (OV90) | outcome (PA-1) | outcome (SKOV3) | outcome (Tov-21-G) | outcome (Tov112D) | activity, negative = cell killing [1, 6] -24.9% | outcome [2] | max response [3] 15.7%

Cc1ccccc1N=Nc1ccc(N=Nc2c(O)ccc3ccccc23)c(C)c1
inactive: outcome (Hek293T) | outcome (JEG-3) | Potency (OV90) | outcome (PA-1) | outcome (SKOV3) | outcome (Tov-21-G) | outcome (Tov112D) | activity, negative = cell killing [1, 5] -15.7% | activity, negative = cell killing [1, 6] -2.5% | activity, negative = cell killing [1, 7] -1.06% | outcome (astro)

CCOC(=O)[C@H](CCc1ccccc1)N[C@@H](C)C(=O)N1Cc2cc(OC)c(OC)cc2C[C@H]1C(=O)O
inactive: outcome (Hek293T) | outcome (JEG-3) | Potency (OV90) | outcome (PA-1) | outcome (SKOV3) | outcome (Tov-21-G) | outcome (Tov112D) | activity, negative = cell killing [1, 5] -9.77% | activity, negative = cell killing [1, 6] -6.92% | activity, negative = cell killing [1, 7] -6.4% | outcome (astro)

CCCCCC(N)=O
inactive: outcome (Hek293T) | outcome (JEG-3) | Potency (OV90) | outcome (PA-1) | outcome (SKOV3) | outcome (Tov-21-G) | outcome (Tov112D) | activity, negative = cell killing [1, 5] -6.65% | activity, negative = cell killing [1, 6] -23.8% | activity, negative = cell killing [1, 8] -18.7% | activity, negative = cell killing [1, 7] -14.8% | max response [3] 8.83% | outcome [4]

CCCCCCCCCCOc1cc2c(=O)c(C(=O)OCC)c[nH]c2cc1OCC
inactive: activity change, negative = cytotoxicity (Hek293T) 4.2% [at 6.55 µM] | activity change, negative = cytotoxicity (JEG-3) 6.94% [at 6.55 µM] | activity change, negative = cytotoxicity (OV90) -2.35% [at 6.55 µM] | activity change, negative = cytotoxicity (PA-1) -2.19% [at 6.55 µM] | activity change, negative = cytotoxicity (SKOV3) 0.739% [at 6.55 µM] | activity change, negative = cytotoxicity (Tov-21-G) 1.05% [at 6.55 µM] | activity change, negative = cytotoxicity (Tov112D) -6.94% [at 6.55 µM] | activity, negative = cell killing [1, 5] 2.17% | activity, negative = cell killing [1, 6] -20.1% | activity, negative = cell killing [1, 7] -26.1% | outcome (astro)

O=C(O)Cc1cn(-c2ccccc2)nc1-c1ccc(Cl)cc1
inactive: outcome (Hek293T) | outcome (JEG-3) | Potency (OV90) | outcome (PA-1) | outcome (SKOV3) | outcome (Tov-21-G) | outcome (Tov112D) | activity, negative = cell killing [1, 5] -17.9% | activity, negative = cell killing [1, 6] -13.4% | activity, negative = cell killing [1, 7] -18.4% | outcome (astro)

CC(C)(C)NCC(O)COc1cccc2c1CCC(=O)N2 (centres undefined)
inactive: outcome (Hek293T) | outcome (JEG-3) | Potency (OV90) | outcome (PA-1) | outcome (SKOV3) | outcome (Tov-21-G) | outcome (Tov112D) | activity, negative = cell killing ([1]; at 20 µM (top of the series), tumour line C) -4.91% | activity, negative = cell killing ([1]; at 21.2 µM (top of the series), tumour line B) -10.6% | activity, negative = cell killing ([1]; at 21.2 µM (top of the series), tumour line D) 12.4% | outcome (astro)

Cc1cc(OI)c(C(C)C)cc1-c1cc(C(C)C)c(OI)cc1C
inactive: outcome (Hek293T) | outcome (JEG-3) | Potency (OV90) | outcome (PA-1) | outcome (SKOV3) | outcome (Tov-21-G) | outcome (Tov112D) | activity, negative = cell killing [1, 5] -6.87% | activity, negative = cell killing [1, 6] -13.4% | activity, negative = cell killing [1, 7] 33.1% | outcome (astro)

Cc1cc(NC(=O)C2=C(O)c3ccccc3S(=O)(=O)N2C)no1
inactive: outcome (Hek293T) | outcome (JEG-3) | Potency (OV90) | outcome (PA-1) | outcome (SKOV3) | outcome (Tov-21-G) | outcome (Tov112D) | activity, negative = cell killing [1, 5] -5.07% | activity, negative = cell killing [1, 6] -8.1% | activity, negative = cell killing [1, 7] -15.1% | outcome (astro)

Cc1cccc(Nc2ccccc2C(=O)O)c1C
inactive: outcome (Hek293T) | outcome (JEG-3) | Potency (OV90) | outcome (PA-1) | outcome (SKOV3) | outcome (Tov-21-G) | outcome (Tov112D) | activity, negative = cell killing [1, 5] -15.4% | activity, negative = cell killing [1, 6] -14.4% | activity, negative = cell killing [1, 8] -20% | activity, negative = cell killing [1, 7] -15.4% | max response [3] 2.62%

CC(=O)NS(=O)(=O)c1ccc(N)cc1
inactive: outcome (Hek293T) | outcome (JEG-3) | Potency (OV90) | outcome (PA-1) | outcome (SKOV3) | outcome (Tov-21-G) | outcome (Tov112D) | activity, negative = cell killing [1, 5] -8.29% | activity, negative = cell killing [1, 6] -18.7% | activity, negative = cell killing [1, 8] -22.6% | activity, negative = cell killing [1, 7] -4.02% | outcome (astro) | max response [3] -2.2% | outcome [4]

O=C(O)CCCc1ccccc1
inactive: outcome (Hek293T) | outcome (JEG-3) | Potency (OV90) | outcome (PA-1) | outcome (SKOV3) | outcome (Tov-21-G) | outcome (Tov112D) | activity, negative = cell killing [1, 5] -2.94% | activity, negative = cell killing [1, 6] -2.78% | activity, negative = cell killing [1, 7] -9.45% | outcome (astro)

Cc1ccc(S(=O)(=O)NC(=O)NC2CCCCCCC2)cc1
inactive: outcome (Hek293T) | outcome (JEG-3) | Potency (OV90) | outcome (PA-1) | outcome (SKOV3) | outcome (Tov-21-G) | outcome (Tov112D) | activity, negative = cell killing [1, 5] -4.76% | activity, negative = cell killing [1, 6] 3.34% | activity, negative = cell killing [1, 8] -27.8% | outcome (astro)

CC(C)=CCC/C(C)=C/CO
inactive: outcome (Hek293T) | outcome (JEG-3) | Potency (OV90) | outcome (PA-1) | outcome (SKOV3) | outcome (Tov-21-G) | outcome (Tov112D) | activity, negative = cell killing [1, 5] -6.27% | activity, negative = cell killing [1, 6] 1.11% | activity, negative = cell killing [1, 8] -25.2% | activity, negative = cell killing [1, 7] 8.23% | max response [3] 1.1%

CN(C/C=C/C#CC(C)(C)C)Cc1cccc2ccccc12
active: Potency ([1]; tumour line A) 20 µM
inactive: outcome (Hek293T) | outcome (JEG-3) | Potency (OV90) | outcome (PA-1) | outcome (SKOV3) | outcome (Tov-21-G) | outcome (Tov112D) | activity, negative = cell killing [1, 7] -0.19% | outcome (astro)

Cc1cccc(C)c1NC(=O)CC12CCCN1CCC2
inactive: outcome (Hek293T) | outcome (JEG-3) | Potency (OV90) | outcome (PA-1) | outcome (SKOV3) | outcome (Tov-21-G) | outcome (Tov112D) | activity, negative = cell killing [1, 5] -10.6% | activity, negative = cell killing [1, 6] -15.8% | outcome (astro)
